± gives the standard deviation.
Tests used:
[1] = test system: MILI (PIWIL2) piRISC loaded with L1MC piRNA (26 nt); assay: pre-steady-state target cleavage rate (min^-1); guide: L1MC piRNA 5'p-UAACUAAAUACUAUGCAAGCUGUAGG; higher = faster piRNA-guided slicing of the target; conditions: auxiliary factor: 500 nM mouse GTSF1;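 note: 1 nM active piRISC with 0.1 nM target library at 33 °C single turnover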
How it was run: (§1)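 Three pooled Cleave-'n-Seq trials supplied the data, with k3 capped at 0.0001 min^-1. In each, […] transcribed, DNA-blocked target RNA library and 1 nM active affinity-purified piRISC with one synthetic guide reacted in HEPES–potassium acetate buffer at 33 °C for 0–8 or 0–960 min, with or without 500 nM GTSF1 partner protein. Uncleaved targets were sequenced and normalised to depth and to weakly complementary targets. A burst-and-steady-state fit provided the pre-steady-state cleavage rate.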

[2] = test system: EfPiwi piRISC loaded with L1MC piRNA (26 nt); assay: pre-steady-state target cleavage rate (min^-1); auxiliary factor: 500 nM Ephydatia muelleri Gtsf1; guide: L1MC piRNA 5'p-UAACUAAAUACUAUGCAAGCUGUAGG; MIWI and MILI are mouse PIWI proteins and EfPiwi is from a freshwater sponge; tags in brackets are library labels; higher = faster piRNA-guided slicing of the target
How it was run: as §1

Sequence | pre-steady-state target cleavage rate [1] | pre-steady-state target cleavage rate [2]
UCCUGCUACAGCUUGCAUAGAAUUUUGUUA | 0.06 ± 0.013 | 0.00457 ± 0.0019
UCCUCCUACACCUUGCAUAGUAUUUACUUA | 0.128 ± 0.038 | 0.00326 ± 0.0032
UCCUCCUACAGCUAGCAUAGUAUUUUGUUA | 0.151 ± 0.019 | 0.0077 ± 0.0035
UCCUGGAUGUGCUUGCAUAGUAAUUAGAUA | 0.00915 ± 0.0044 | 0.00395 ± 0.0024
UCCUGGAACAGCUUGCAUAGUAUUUUCUUA | 0.0439 ± 0.014 | 0.00388 ± 0.0027
UCCUGCUACAGCUUGCAUAGUAAUUACUUA | 0.057 ± 0.017 | 0.0026 ± 0.0026
UCCUCCUACAGGUUCCAUAGUAUUUAGUUA | 0.0813 ± 0.027 | 0.0023 ± 0.0012
UCCUCCUACAGGAUGCAUAGUAUUUUCAAA | 0.0564 ± 0.017 | 0.00259 ± 0.0025
UCCUCCUACUGCUUGCAUAGUAUUUACAAA | 0.0424 ± 0.011 | 0.0028 ± 0.0021
UCCUGGAACAGCUUGGAUAGUAUUAAGUUA | 0.186 ± 0.033 | 0.00405 ± 0.0034
UCCUGGAACAGCUUGCAUAAGUAUUUAGUUA | 0.00757 ± 0.004 | 0.00284 ± 0.0024
UCCUGCUACAGCUUGCAUAGUAUUAUGUUA | 0.231 ± 0.047 | 0.00406 ± 0.002
UCCUGCUACAGCUUGCAUAGUAUUUAGGUA | 0.143 ± 0.034 | 0.00342 ± 0.0016
UCCUGGUAGAGCUUGCAUAGUAUUUAGAAA | 0.128 ± 0.028 | 0.00392 ± 0.0022
UCCUGGAACAGCUAGCAUAGUAUUUACAAA | 0.0718 ± 0.019 | 0.00337 ± 0.0029
UCCUGGAUGAGCUUGUCAUAGUAUUUAGUUA | 0.0971 ± 0.013 | 0.00721 ± 0.0027
UCCUGGAACUCCUUGCAUAGUAUUUAGAAA | 0.162 ± 0.029 | 0.00313 ± 0.0019
UCCUGCUACAGCUUGCAUAGUAUUUAGUGUA | 0.244 ± 0.048 | 0.00597 ± 0.0021
UCCUGCUAGAGCUUGCAUAGUAUUUUCAAA | 0.0124 ± 0.0058 | 0.00315 ± 0.0025
UCCUCCUACAGCAAGCAUAGUAUUUAGAAA | 0.217 ± 0.035 | 0.00443 ± 0.0036
UCCUGGAUGUCCUUGCAUAGUAUUUAGUCUA | 0.0325 ± 0.01 | 0.00301 ± 0.0024

Sequence | pre-steady-state target cleavage rate [1] | pre-steady-state target cleavage rate [2]
UCCUGGAUCAGCUUGCAUAGUAUUUUGAAA | 0.108 ± 0.027 | 0.00318 ± 0.0016
UCCUGCUACAGCUUGCUUAGUAUUUUGUUA | 0.156 ± 0.027 | 0.0127 ± 0.004
UCCUGGUACAGGUUGCAUAGUAUUUAGAUA | 0.195 ± 0.054 | 0.00271 ± 0.0024
UCCUGCUACACCUUGCAUAGUAUUUUGUUA | 0.1 ± 0.032 | 0.00317 ± 0.0023
UCCUGCUACAGCUUGCAUAGUAUUAUCUAA | 0.0551 ± 0.014 | 0.00395 ± 0.0027
UCCUGGAACACCUUGCAUAGUAUUAAGUUA | 0.189 ± 0.034 | 0.00303 ± 0.0027
UCCUGGAUCAGCUUGCAUAGUAAUUUGUUA | 0.114 ± 0.025 | 0.00366 ± 0.002
UCCUGCUACAGCUUGCUUAGAAUUUAGUUA | 0.0543 ± 0.011 | 0.00357 ± 0.0018
UCCUGGAUCAGCUUGCAUUGUAUUUAGAUA | 0.103 ± 0.019 | 0.00276 ± 0.0021
UCCUGCUACACCUUGCAUAGUAUUAAGUUA | 0.178 ± 0.034 | 0.00618 ± 0.0036
UCCUGGUACAGGUUGCAUAGAAUUUAGUUA | 0.0804 ± 0.021 | 0.00277 ± 0.0022
UCCUGGUACAGCUUGCAAAGUAUUUAGAAA | 0.0181 ± 0.0094 | 0.00656 ± 0.0038
UCCUGCUACAGCUUGCAUAGUAAAUAGUUA | 0.17 ± 0.027 | 0.00532 ± 0.0029
UCCUGGAACAGCUUGCAUAGUAUUUAGCUUA | 0.195 ± 0.047 | 0.00529 ± 0.0018
UCCUGGAACAGCUUGCAUAGUUAUUAGUUA | 0.0369 ± 0.0099 | 0.00251 ± 0.0017
UCCUCCUACAGCUUGCAUAGUAUUUUGAAA | 0.148 ± 0.03 | 0.00602 ± 0.0032
UCCUCCAUCAGCUUGCAUAGUAUUUUCAAA | 0.0846 ± 0.02 | 0.00384 ± 0.0024
UCCUGGAUGAGCUUGCAUAGUAUAAAGUUA | 0.255 ± 0.047 | 0.00848 ± 0.0042
UCCUGCUUCAGCUUGCAUAGAAUUUAGUUA | 0.0587 ± 0.011 | 0.00544 ± 0.0015
UCCUGGUACAGCUAGCAUAGUAUUUAGAAA | 0.0357 ± 0.013 | 0.00319 ± 0.0022
UCCUGGAACAGCUUCCAUAGUAUUUAGUAA | 0.0767 ± 0.03 | 0.00376 ± 0.0014

Sequence | pre-steady-state target cleavage rate [1] | pre-steady-state target cleavage rate [2]
UCCUCCUACAGCUUGCAUAGUAUUUACAAA | 0.197 ± 0.04 | 0.00422 ± 0.003
UCCUGCUACAGCUUGCAUAGUAUUUUCAAA | 0.137 ± 0.041 | 0.00277 ± 0.0021
UCCUGCUACAGCUUGCAUUGUAUUUAGAAA | 0.111 ± 0.03 | 0.00474 ± 0.0017
UCCUGGUACAGCUUGCAUAGUAUUUUGAAA | 0.06 ± 0.022 | 0.00282 ± 0.0028
UCCUCCUACAGCUUGGAUAGUAUUUACAAA | 0.021 ± 0.0081 | 0.00267 ± 0.0022
UCCUGGAUGUGCUUGCAUAGUAUUUACGUUA | 0.129 ± 0.026 | 0.00702 ± 0.0042
UCCUGGAUCAGCUUGCAUACUAUUAAGUUA | 0.0204 ± 0.0077 | 0.00253 ± 0.0023
UCCUCCUUGAGCUUGCAUAGUAUUUAGAAA | 0.145 ± 0.025 | 0.00549 ± 0.0018
UCCUCCUACAGGAUGCAUAGUAUUUAGAAA | 0.0838 ± 0.015 | 0.00396 ± 0.0014
UCCUCCUAGAGCUUCCAUAGUAUUUAGUUA | 0.0812 ± 0.025 | 0.00302 ± 0.0014
UCCUCCUACAGCUUGCAUAGUAUUAAGAAA | 0.159 ± 0.036 | 0.0051 ± 0.0031
UCCUGGAUCAGCUAGCAUAGUAUUUAGAAA | 0.139 ± 0.016 | 0.0036 ± 0.0022
UCCUGCUACAGCUUGCAUAGUUUUUACAAA | 0.0689 ± 0.019 | 0.00339 ± 0.0026
UCCUCCUACAGCAUGCAUAGAAUUUAGUUA | 0.176 ± 0.044 | 0.00245 ± 0.0015
UCCUGCUACAGCUUGCAUAGUAUAAUCAAA | 0.0335 ± 0.013 | 0.00391 ± 0.0037
UCCUGGAUGUGCCUGCAUAGUAUUUAGUUA | – | 0.00933 ± 0.0036
UCCUGGAUCAGCUUGCAUAGUAUUAAGAUA | 0.0716 ± 0.025 | 0.006 ± 0.0032
UCCUGGAUGAGCUUGCAUAGUAUUUGGUUA | – | 0.00713 ± 0.002
UCCUGCUACAGCUUGCAUAGUAUUUUGAUA | 0.142 ± 0.037 | 0.00307 ± 0.0023
